The full list was thinned out, with hits kept by preference.
Shiga toxin inh: inhibitors of Shiga toxin in Vero cells; inhibition, % at 38.7 µM; 9.2% of 290,000 active; Vero cells, Shiga toxin protein synthesis inhibition reporter; in the data active = inhibition mostly above about 28%, no sharp cut-off; inactive = mostly below about 43%
LmPK inh: inhibitors of Leishmania mexicana pyruvate kinase; purified LmPK, Kinase-Glo ATP luminescence, 1 h; Potency, µM (highest dose often 57.5 µM), actives largely listed as inhibitors; 0.37% of 290,000 active; AID 1721
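Kinase-Glo luminescence read after 1 h RT reaction of 0.1 nM LmPK with 0.5 mM PEP and 0.1 mM ADP. Activity scaled between uninhibited and enzyme-free controls.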
Giardia FBPA inh: Giardia lamblia aldolase inhibition | AID 2451 | purified Giardia FBPA | A8B2U2 | 0.71% of 290,000 active | Potency, µM (series often up to 59.6 µM), usual class: inhibitors; also: nearly all actives have a fitted effect of over 55% in size
Target sequence (A8B2U2 whole entry, looked up): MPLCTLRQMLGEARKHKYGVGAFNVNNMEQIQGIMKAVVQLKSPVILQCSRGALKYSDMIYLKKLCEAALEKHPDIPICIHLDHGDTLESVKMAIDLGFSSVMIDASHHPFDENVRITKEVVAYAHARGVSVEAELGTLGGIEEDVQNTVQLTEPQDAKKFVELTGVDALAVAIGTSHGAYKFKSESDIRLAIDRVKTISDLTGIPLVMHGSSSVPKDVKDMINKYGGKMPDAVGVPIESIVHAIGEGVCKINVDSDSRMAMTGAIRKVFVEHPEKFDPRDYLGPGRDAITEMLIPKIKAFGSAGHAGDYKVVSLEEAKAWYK
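Giardia FBPA (40 nM reagent) was preincubated 10 min at RT with compound (up to 57.5 uM final), then substrate plus GAPDH/TPI/NAD/arsenate coupling system with diaphorase/resazurin was added; resorufin fluorescence (525/598 nm) was read after 20 min.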
CHX counter: affects cycloheximide protein synthesis inhibition readout, counter-screen. cell reporter, cycloheximide protein synthesis inhibition counterscreen. max response, %. 12% of 300,000 active. AID 2314; in the data active = max response mostly above about 13%, no sharp cut-off; inactive = mostly below about 14%; also: read at 38.3 µM for the half of the compounds with a filed dose
TbPYK inhibitor: inhibitors of Trypanosoma brucei pyruvate kinase; Q57TT1; TbPYK enzyme, Kinase-Glo Plus ATP luminescence, 45 min; Potency, µM (top dose mostly 76.8 µM), actives largely listed as inhibitors; 0.12% of 410,000 active; AID 624173; also: nearly all actives have a fitted effect of over 50% in size
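ADP (130 uM final) triggers the TbPYK reaction after compound addition; incubation is 45 min at room temperature. Kinase-Glo Plus is then added and luminescence imaged. Normalized data are fitted to concentration-effect curves.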
Sm TGR inh: inhibitors of Schistosoma mansoni thioredoxin glutathione reductase; Q962Y6; purified TGR, DTNB reduction, TNB absorbance 405 nm; Potency, µM (series often up to 114 µM), most hits filed as inhibitors; 3% of 360,000 active; also: nearly all actives have a fitted effect of over 60% in size
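Kinetic colorimetric format: TGR-catalysed, NADPH-driven DTNB reduction monitored via TNB absorbance. Enzyme dispensed at 20 nM; compound exposure 15 min at room temperature before reaction start.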
Hits are given with their value; i = inactive; ? = inconclusive; nt = no result given; [ ] = remark or other dose. Unless noted, calls follow the shape of the dose curve; as a rule, active = well fitted curve in the direction sought with a large enough effect; inconclusive = small, poorly fitted or top-dose-only effect, or another doubt; inactive = no such curve, though single readings can be large; an effect the other way counts as inactive or inconclusive.

SMILES	Shiga toxin inh	LmPK inh	Giardia FBPA inh	CHX counter	TbPYK inhibitor	Sm TGR inh
CCOC(=O)N1CCC2(CC1)OC(=O)C(C)=C2C(=O)NCc1ccc(C)cc1	nt	nt	nt	nt	i[15.4 µM]	i
Cc1ccc(C(=O)NCCOc2ccc(Cl)cc2)cc1	51.1	i	i	31.6	i	i
Cc1ccc(N(CC(=O)NCCSCc2ccco2)S(C)(=O)=O)cc1	i	i	i	i	i	45µM
Cc1ccc(Cl)cc1N1CCN(CCCNc2ncnc3onc(-c4ccc(Cl)cc4)c23)CC1	nt	nt	nt	nt	i	i
COc1ccc(SCC(=O)Nc2ccc(N3CCN(C)CC3)c(F)c2)cc1	i	i	i	i	i	nt
COC(=O)CC1C(C)(C)C(=O)C2CC3=C4CC(=O)OC(c5ccoc5)[C@]4(C)CCC3[C@@]1(C)C2=O (stereo partly specified)	nt	nt	i	nt	nt	nt
Cc1ccc([C@@H]2C3COCC=C3C(C#N)=C(N)C2(C#N)C#N)o1 (stereo partly specified)	i	i	?	i	?	35µM
CCN(C(=O)COC(=O)/C=C/c1ccc2c(c1)OCO2)c1c(N)n(Cc2ccccc2)c(=O)[nH]c1=O	nt	nt	nt	nt	i	nt
C=CCNC(=S)Nc1c(C(=O)OC)[nH]c2cc(OC)ccc12	i	i	i	19	i	1.8µM
Cc1c(N=Cc2nc3ccccc3n2C)c(=O)n(-c2ccccc2)n1C	64	i	i	49	i	i
Cc1ccc(CSc2nnc(NC(=O)C3COc4ccccc4O3)s2)cc1 (stereo unspecified)	i	i	i	i	i	i
N#C/C(C(=O)N1CCOCC1)=C1\Nc2ccccc2S1	64.1	i	i	34.6	i	i
CCCS(=O)(=O)NC(=O)C1(C)CCN(C(=O)c2cc(C)oc2C)C1 (stereo unspecified)	nt	nt	nt	nt	i	nt
O=C(C#Cc1ccccc1)c1ccccc1	nt	nt	nt	nt	i	nt
Cc1cc(-c2cc(NC=O)c3ncc(-c4cccc(C(=O)NCCN(C)C)c4)n3c2)cc(C)c1O	nt	nt	nt	nt	i	nt
O=c1cc(-c2cc(O)c(O)c([C@@H]3O[C@H](CO)[C@@H](O)[C@H](O)[C@H]3O)c2)oc2cc(O[C@@H]3O[C@H](CO)[C@@H](O)[C@H](O)[C@H]3O)cc(O)c12	i	nt	i	i	nt	nt
N#Cc1ccsc1NC(=O)COC(=O)c1ccc(Br)o1	nt	nt	nt	nt	i	nt
O=C(O)CCCCCNC(=O)/C=C/c1ccco1	i	i	i	i	i	i
O=C(Nc1ccc(N2CCOCC2)cc1)c1ccc(S(=O)(=O)N2CCCCC2)cc1	i	i	i	i	i	i
COc1ccccc1CN1CC2(CCN(S(C)(=O)=O)CC2)C1	nt	nt	i	nt	i	nt
COCC(=O)Nc1cccc(-c2nc3cccnc3s2)c1	nt	nt	nt	nt	i	i
COc1ccccc1Nc1nc(N)nc(CSc2ncccn2)n1	96	i	i	28	i	i
CC1(C)Cc2c(sc(NC(=O)C(=O)N3CCCC3)c2C#N)CO1	i	i	i	i	i	i
C/C(=C\c1ccccc1)C1Nc2cccc3cccc(c23)N1	nt	nt	nt	nt	nt	12.6µM
O=C(CSCc1cnn(-c2ccccc2)c1-n1cccc1)Nc1ccc(F)cc1F	nt	nt	nt	nt	i	i
SMILES	Shiga toxin inh	LmPK inh	Giardia FBPA inh	CHX counter	TbPYK inhibitor	Sm TGR inh
COC(=O)Cn1c(=NC(=O)c2cccc(OC)c2)sc2cc(OC)ccc21	i	i	i	i	i	i
O=c1cc(CN2CCCCCCC2)c2ccccc2o1	nt	nt	nt	nt	i	nt
COc1ccc(-n2ccc3ccccc32)cc1	i	i	i	25.3	i	i
CCOc1ccc(CCNC(=O)COC(=O)C2=NNC(=O)CC2)cc1OCC	nt	nt	nt	nt	i	i
CCCC(=O)Nc1c(C(=O)OCC)[nH]c2ccccc12	i	i	i	i	i	i
CC1CCN(c2ccc(C(=O)NCc3ccco3)cc2[N+](=O)[O-])CC1	54.2	i	i	22.0	i	i
COc1cccc(C2Nc3ccccc3C(=O)N2c2ccc(F)cc2)c1O (stereo unspecified)	79	i	i	59	i	i
CCC(=NCC1CCCO1)c1c(O)n(Cc2ccccc2)c(=O)[nH]c1=O (stereo unspecified)	i	i	i	i	i	i
Cc1ccc(C(=O)Nc2ccc(C(=O)N/N=C/c3ccccn3)cc2)cc1	31	i	i	25	i	i
COc1cccc(NC(=O)c2nc3ncccn3n2)c1	65.2	i	i	48.4	i	i
O=C(Nc1ccc(-c2nc3ccccc3s2)c(O)c1)c1ccc(Br)cc1	nt	nt	nt	nt	i	i
CCNc1ncc2nc(CCc3ccccc3)c(=O)n(C3CC3)c2n1	nt	nt	i	nt	nt	nt
C=C/C(C)=C/[C@@]1(C)SC(=O)C(C)=C1O	nt	nt	i	nt	nt	nt
Cc1ccc(-c2nc(C3CCN(S(C)(=O)=O)CC3)no2)cc1	i	i	i	28	i	i
Fc1ccc(F)c(NC(=S)NCCc2ccccc2)c1	95.8	i	i	30.0	i	i
O=C(CCCc1ccccc1)c1ccccc1	96.6	i	i	46.4	i	i
Cc1ccc(NC(=O)C(=O)NNC(=O)c2cccs2)cc1	i	i	?	29	i	i
O=C(CNS(=O)(=O)c1ccccc1)N1CCc2ccccc2C1	nt	i	i	34.8	i	i
O=C(Nc1ccccc1C(=O)O)c1cccc(NC(=O)c2ccc(Br)o2)c1	i	i	i	i	i	i
O=[n+]1c2c(n([O-])c3cc(F)c(N4CCCC4)cc31)CCCC2	61	i	?	30	i	?
O=C(NC(=S)NC1CCCCC1)c1ccc(F)cc1	117	i	nt	48	i	28µM
CN1c2cc3c(cc2N=C(c2ccc(C(=O)O)cc2)c2ccccc21)C(C)(C)CCC3(C)C	nt	nt	i	nt	nt	nt
COc1cccc(-c2nc(CS(=O)(=O)CC(=O)NCCCOC(C)C)c(C)o2)c1	i	i	nt	i	i	?
CCOc1ccc(C(=O)Nc2ccc3nc(SCC(=O)N(C)c4ccccc4)sc3c2)cc1	nt	nt	nt	nt	i	i
Cc1cccnc1NC(=O)c1sc2ccccc2c1Cl	90	i	nt	51	i	i
SMILES	Shiga toxin inh	LmPK inh	Giardia FBPA inh	CHX counter	TbPYK inhibitor	Sm TGR inh
CC1Sc2ccc(S(=O)(=O)CCC(=O)N3CCc4ccccc43)cc2NC1=O (stereo unspecified)	i	i	nt	i	i	?
Cc1ccc(C2Nc3ccccc3-n3c(-c4ccccc4)c4c(=O)n(C)c(=O)n(C)c4c32)o1 (stereo unspecified)	nt	nt	nt	nt	i	i
O=c1c2ccccc2nc(-c2ccccc2Cl)n1-c1ccc(O)cc1	i	i	i	i	i	i
O=C(/C=C/c1ccco1)NC(=S)Nc1ccccc1O	92.0	i	i	19.2	i	10µM
COc1ccc2c(c1)[nH]c1c(=O)n(/N=C/c3ccc(OC)c(COc4ccccn4)c3)cnc12	67	i	i	i	i	i
COCCn1c(-c2ccc(-c3ccccc3Cl)o2)nc2c1c(=O)[nH]c(=O)n2CC(C)C	i	i	i	i	i	32µM
O=C(O)c1cc(N/N=C/c2ccc(-c3ccc(F)cc3)o2)ccc1Cl	152.1	i	i	45.6	i	i
Cc1ccc(SCC(=O)Nc2nccs2)cc1	70.9	i	i	42.5	i	i

Screening data from PubChem.
